Laboratory results: the supplement of paper PMC13172266
Where a name gives a salt, the structure may show the parent alone.

What follows are compounds tested on U2932 parental (assay: cell proliferation relative to vehicle (% of vehicle); higher = less growth inhibition). Conditions: 500 nM; 72 h.
Summary of the method: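 Growth medium with 10% FBS at 37°C and 5% CO2 was used to culture U2932, an ABC-DLBCL line, in parental form and as two clones rendered resistant to an ETS-targeting agent by repeated exposure over almost a year. These cells received compounds from a 348-member targeted inhibitor library at 500 nM or 50 nM for 72 h, followed by 4 h of MTT, a 25% SDS stop and an absorbance read on a Cytation 3. The percentage of proliferating cells is reported relative to DMSO vehicle.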

Compound | cell proliferation
CN(C)Cc1c(C(=O)NCCOc2ccc(C(=O)NO)cc2)oc2ccccc12 | 32.6
C[C@@H](Oc1cc(-n2cnc3ccc(CN4CCN(C)CC4)cc32)sc1C(N)=O)c1ccccc1C(F)(F)F | 10.6
COc1ccc2c(Oc3ccc(NC(=O)c4c(C)n(CC(C)(C)O)n(-c5ccccc5)c4=O)nc3)ccnc2c1 | 97
COc1cc(CCc2cc(NC(=O)c3ccc(N4CC(C)NC(C)C4)cc3)n[nH]2)cc(OC)c1 (stereo unspecified) | 95.6
CO[C@H]1/C=C\C=C(/C)C(=O)NC2=CC(=O)C(NCCN(C)C)=C(C[C@@H](C)C[C@H](OC)[C@H](O)[C@@H](C)/C=C(\C)[C@@H]1OC(N)=O)C2=O [17-DMAG (Alvespimycin) HCl] | 3.09
Cc1c(NC(=O)OC[C@@H]2COCCN2)cn2ncnc(Nc3ccc4c(cnn4Cc4cccc(F)c4)c3)c12 | 81.6
C[C@@H]1CN(CC(=O)Nc2ccc3c(c2)Cc2cccc(-c4cc(=O)cc(N5CCOCC5)o4)c2S3)C[C@H](C)O1 | 111
Oc1ccc(Nc2nc(-c3ccc(Cl)cc3)cs2)cc1 | 95.5
C=CCn1c(=O)c2cnc(Nc3ccc(N4CCN(C)CC4)cc3)nc2n1-c1cccc(C(C)(C)O)n1 | 33.1
C=C1/C(=C\C=C2/CCC[C@]3(C)[C@@H]([C@H](C)/C=C/[C@H](C)C(C)C)CC[C@@H]23)C[C@@H](O)C[C@@H]1O [Doxercalciferol] | 98.5
Cn1nnc2c(C(N)=O)ncn2c1=O [Temozolomide] | 96.5
Nc1nc(N)c2nc(-c3cccc(O)c3)c(-c3cccc(O)c3)nc2n1 | 99.2
COc1cc2c(Oc3ccc4[nH]c(C)cc4c3F)ncnc2cc1OCCCN1CCCC1 [Cediranib (AZD2171)] | 90.4
Cc1[nH]c(/C=C2\C(=O)Nc3ccc(S(=O)(=O)Cc4c(Cl)cccc4Cl)cc32)c(C)c1C(=O)N1CCC[C@@H]1CN1CCCC1 | 96.8
C[C@@H]1CC(=O)c2c(ccc3c2C(=O)c2cccc(O)c2C3=O)C1 | 97
COC(=O)c1ccc([C@H]2c3[nH]c4ccccc4c3C[C@H](C(=O)OC)N2C(=O)CCl)cc1 | -1.25
COc1cc(Nc2c(C#N)cnc3cc(OCCCN4CCN(C)CC4)c(OC)cc23)c(Cl)cc1Cl [Bosutinib (SKI-606)] | 83.4
CN(C)c1nc(N(C)C)nc(N(C)C)n1 [Altretamine] | 104
COc1ccccc1OCC(O)CN1CCN(CC(=O)Nc2c(C)cccc2C)CC1 (stereo unspecified) [Ranolazine] | 99.1
O=c1c(O)c(-c2ccc(O)c(O)c2)oc2cc(O)cc(O)c12 [Quercetin] | 106
Cc1csc(-c2nnc(Nc3ccc(Oc4ncccc4-c4ccnc(N)n4)cc3)c3ccccc23)c1 | 61.8
CCCCc1nc2cc(/C=C/C(=O)NO)ccc2n1CCN(CC)CC [Pracinostat (SB939)] | 50.1
COc1ccc(C2=N[C@@H](c3ccc(Cl)cc3)[C@@H](c3ccc(Cl)cc3)N2C(=O)N2CCNC(=O)C2)c(OC(C)C)c1 [Nutlin-3] | 99.6
O=c1sn(-c2cccc3ccccc23)c(=O)n1Cc1ccccc1 [Tideglusib] | 93.1
CCc1cncnc1N1CCN(Cc2nc3ccc(C(F)(F)F)cc3[nH]2)CC1 | 92
CN[C@@H](C)C(=O)N[C@H](C(=O)N1CCC[C@H]1C(=O)Nc1snnc1-c1ccccc1)C1CCCCC1 | 103
